Pf growth 96h: P. falciparum growth inhibition at 96 hours | P. falciparum luciferase reporter growth, 96 h | Potency, µM (doses to about 28.7 µM), for the others: at the highest dose activity change, negative = inhibition, most hits filed as inhibitors | 320,000 compounds, 6.9% hits; note: potency is the fitted concentration of half-maximal effect; % is set by controls: 0 for no effect and ±100 for the full control effect
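Two-generation exposure (96 h) targets delayed-death phenotype. Reporter parasites carrying integrated firefly luciferase, in red cells at 2% hematocrit and 0.05% parasitemia final, kept at 37 C, 5% CO2; luminescence loss indicates inhibition.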
Sm TGR block: inhibitors of Schistosoma mansoni thioredoxin glutathione reductase; purified TGR, DTNB reduction, TNB absorbance 405 nm; Potency, µM (top dose mostly 114 µM), for inactives: at the highest dose activity change, negative = inhibition, actives largely listed as inhibitors; 360,000 compounds, 3% hits; AID 485364; note: potency is the fitted concentration of half-maximal effect; % is set by controls: 0 for no effect and ±100 for the full control effect; nearly all actives have a fitted effect of over 60% in size
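TGR 20 nM + NADPH 100 uM (dispensed conc.), cpd preinc 15 min RT; start with NADPH (500 uM addition) then DTNB (15 mM addition). Kinetic TNB absorbance, 405 nm filter. Four-parameter Hill fit across titration.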
HCMV antiviral: inhibitors of human cytomegalovirus | AID 1259415 | activity change, negative = inhibition, % at 57.5 µM | 410,000 compounds, 4.5% hits | HFF cells, HCMV-luciferase reporter, 72 h; stronger effect = lower value; in the data active = activity change below about -60%; inconclusive = no clear call, values can overlap the other calls; inactive = above about -39%; note: % is set by controls: 0 for no effect and ±100 for the full control effect
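Two compound doses tested in HFFs infected with HCMV-luciferase, MOI 1 PFU/cell, 72 h at 37C. Lysate luminescence read with OneGlo; data normalized against buffer-only and 10uM Salinomycin inhibitor controls.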
HCV inh: inhibitors of hepatitis C virus infection; Huh7.5.1 HCVcc-Cre infection, luciferase reporter, 44 h; Potency, µM (series often up to 41.8 µM), without a hit: top-dose activity change, negative = inhibition, actives largely listed as inhibitors; 340,000 compounds, 3.4% hits; AID 651820; note: potency is the fitted concentration of half-maximal effect; % is set by controls: 0 for no effect and ±100 for the full control effect
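After 44 h co-culture of compound, cells and HCVcc-Cre (~0.5 moi), substrate is added for 15 min at room temperature and luciferase measured over 15 sec. Cells were seeded at 1,000/well and pre-cultured 4 h.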
Pf growth 48h: P. falciparum growth inhibition at 48 hours (one generation); P. falciparum luciferase growth in erythrocytes, 48 h; Potency, µM (doses to about 28.7 µM), inactives show at the highest dose activity change, negative = inhibition, usual class: inhibitors; 310,000 compounds, 5.9% hits; AID 504832; note: potency is the fitted concentration of half-maximal effect; % is set by controls: 0 for no effect and ±100 for the full control effect
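Luciferase-expressing P. falciparum in infected erythrocytes (2% hematocrit, 0.1% parasitemia final) in RPMI 1640/0.5% Albumax were exposed to compound for 48 hours at 37 C, 5% CO2; growth read as luminescence.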
SARS PLpro yeast: SARS-CoV PLP inhibition in yeast; 330,000 compounds, 0.19% hits; Potency, µM (highest dose often 32.9 µM), without a hit: at the top dose activity, positive = growth rescue, actives largely listed as activators; S. cerevisiae expressing SARS-CoV PLpro, growth rescue; calls by dose curve; note: potency is the fitted concentration of half-maximal effect; 0% is about no effect; nearly all actives have a fitted effect of over 55% in size
* = called active by the depositor; i = inactive; ? = inconclusive; / = no result shown; + = active, no number; [ ] = dose if it differs, or a comment. The list is not random: actives were taken first. Their share in the collection is about 15%. Unless noted, calls come from the whole dose curve; as a rule, active = well fitted curve in the direction sought with a large enough effect; inconclusive = small, poorly fitted or top-dose-only effect, or another doubt; inactive = no such curve, though single readings can be large; an effect the other way counts as inactive or inconclusive.

SMILES	Pf growth 96h	Sm TGR block	HCMV antiviral	HCV inh	Pf growth 48h	SARS PLpro yeast
O=C(CN1C(=O)CCc2cc(S(=O)(=O)N3CCOCC3)ccc21)Nc1cccc(Cl)c1	/	2%	41	/	/	/
Cc1cc(N2CCN(C)CC2)nc2ccc(NC(=S)N3CCC4(CC3)OCCO4)cc12	12µM*	-11%	-5	25%	4.1µM*	3%
Cc1ccc(S(=O)(=O)N2CCOCC2)cc1C(=O)N1CCC(Cc2ccccc2)CC1	-3%	8%	4	-1%	-16%	0%
COc1ccc(C(C(=O)NCc2ccccc2)N(Cc2ccco2)C(=O)c2snc(C(N)=O)c2N)cc1 (centres undefined)	1%	-4%	30	?	?	-2%
CCNS(=O)(=O)c1ccc(CCC(=O)Nc2ccc3c(c2)OCCO3)cc1	?	0%	-9	6%	9.3µM*	2%
O=C(CCc1c[nH]c2ccccc12)N1CCN(S(=O)(=O)c2ccc(F)cc2)CC1	?	-1%	-26	?	?	9%
C(/C=C/c1ccccc1)=N/N1CCN(c2ccccc2)CC1	88%	8%	-101*	15%	102%	1%
Cc1c(Cl)cccc1NC(=S)N1CCC(N(C)CC2CCCO2)CC1 (centres undefined)	6.6µM*	-20%	-20	-9%	4%	2%
Cc1ccc2c(c1C)NC(C)CC2C (centres undefined)	?	-9%	13	3%	13µM*	-1%
CCOC(=O)C1=C(c2ccccc2)OC(N)=C(C#N)C1c1cccnc1 (centres undefined)	?	-32%	-13	12%	-10%	0%
COc1ccccc1N1C(C)=CC(=C(C#N)c2nc3ccccc3s2)C=C1C	?	0%	-3	?	9.3µM*	18%
CSc1n[nH]c(NC(C)=O)n1	8%	-24%	-2	22%	1.2µM*	2%
COc1cc(CNc2ccc(N3CCCC3)cc2)ccc1OCc1ccccc1	8%	45µM*	-2	?	8.3µM*	-18%
O=C(NCCCNC(=O)c1cnccn1)c1ccc(Cl)cc1	8%	-6%	99	-5%	-7%	0%
COc1ccc(CN(C)C(=O)c2ccc(OCC(=O)Nc3cccc(C(F)(F)F)c3)c(OC)c2)c(OC)c1	?	-2%	-83*	0.56µM*	?	/
Cn1nc(C(=O)OCC(=O)Nc2cccc(S(=O)(=O)N3CCCC3)c2)c2ccccc2c1=O	-12%	12%	-23	22%	12µM*	1%
COc1cccc(CN2CC(C(=O)NCCc3ccc(C)o3)CCC2=O)c1 (centres undefined)	?	13µM*	-5	?	10%	-2%
CCOC(=O)c1c(NC(=O)Nc2ccc(C)cc2)sc2c1CCN(C)C2	3.7µM*	0%	-14	?	12µM*	0%
CN(CC(=O)Nc1cccc(F)c1)C(=O)c1ccc(C(=O)c2ccccc2)cc1	9.3µM*	-12%	-27	?	?	1%
O=C(Cn1cnc2c(nnn2Cc2ccc(F)cc2)c1=O)NCc1ccco1	?	-26%	46	7%	-7%	-7%
COc1cccc(N2CCN(C(=O)CN3C(=O)COc4ccc(S(=O)(=O)N5CCC(C)CC5)cc43)CC2)c1	/	5%	4	/	/	/
CC1(C(=O)NNC(=O)c2cccc([N+](=O)[O-])c2)CC1(Br)Br (centres undefined)	1%	-1%	0	-5%	20%	-2%
CCOc1cc(CNC(=O)NC2COc3ccccc3C2)cc(OCC)c1OCC (centres undefined)	/	16%	55	/	/	/
CCOc1cc2c(cc1/C=C/c1noc(C)c1[N+](=O)[O-])OC(C)C2 (centres undefined)	?	-1%	-61*	?	-10%	-1%
CC(C)[C@H](CO)Nc1nc(NCc2ccc(S(N)(=O)=O)cc2)c2ncn(C(C)C)c2n1	?	4%	-96*	?	?	2%
SMILES	Pf growth 96h	Sm TGR block	HCMV antiviral	HCV inh	Pf growth 48h	SARS PLpro yeast
COc1cccc(CNC(=O)CCCN2C(=O)CSc3c2c(C)nn3-c2ccccc2)c1	/	17%	3	/	/	/
Cc1ccc(C(O)c2ncc(-c3ccccc3Cl)[nH]2)cc1 (centres undefined)	/	/	38	/	/	/
Cc1cc(C)cc(-n2ccnc2SCC(=O)Nc2ccc(C)cc2C)c1	/	4%	-23	/	/	/
CCOc1cc(-c2nc3c(c(CC)nn3-c3ccccc3)c3cc(OC)c(OC)cc23)ccc1O	/	2%	15	/	/	/
CCCCN(C(=O)c1ccc(S(=O)(=O)N2CCCCC2)cc1)C1CCS(=O)(=O)C1 (centres undefined)	2%	-2%	-2	27%	38%	-4%
Cc1cccc(NC(=S)N=Nc2c(O)n(CN3CCOCC3)c3ccccc23)c1C	1%	8%	-77*	-4%	4.7µM*	-39%
Cc1ccc(S(=O)(=O)N2CCN(c3ccnc4cc(Cl)ccc34)CC2)cc1	?	3%	-61*	?	10µM*	0%
Cc1cccnc1NC(=O)c1ccc2c(c1)NC(=O)C(C)S2 (centres undefined)	20%	2%	-27	20%	-1%	-3%
Fc1ccc(-n2ncc3c(Nc4cccc(Cl)c4)ncnc32)cc1	/	5%	-66*	/	/	/
Nn1c(C2COc3ccccc3O2)n[nH]c1=S (centres undefined)	?	13%	-39	11%	?	-2%
O=C(NCc1cccc(F)c1)c1ccc2nc(N3CCOCC3)sc2c1	-11%	-1%	-26	-22%	-18%	6%
Cc1ccc(CN2CCNC(=O)C2CC(=O)N(C)C2CCCCC2)cc1 (centres undefined)	-5%	45µM*	-1	-8%	?	-6%
Cc1ccc(S(=O)(=O)N2CCC(=O)N([C@H](COCc3cccc(Cl)c3)Cc3ccccc3)CC2)cc1	/	/	-6	/	/	/
COC(=O)c1ccc(S(=O)(=O)NCc2ccc(OC)cc2)n1C	75%	7%	12	4%	37%	0%
COc1cc(OC)c(C(=O)OC(C)C(=O)Nc2cccc(C(F)(F)F)c2)cc1OC (centres undefined)	9.3µM*	2%	-32	?	?	17%
COC(=O)c1ccccc1S(=O)(=O)N1CCC(C(=O)OCC(=O)c2ccccc2OC)CC1	?	7%	?	-4%	10µM*	1%
CCc1cccc(NC(=O)C(CC)n2nc(C)c3sc4ccccc4c3c2=O)c1 (centres undefined)	/	35%	1	/	/	/
C/C(=N/NC(=O)c1ccccn1)c1ccncc1	?	6%	29	38%	48%	-1%
O=C1/C(=C/c2ccccc2)NC(=S)N1C(c1ccccc1)c1ccccc1	/	-14%	-20	?	12µM*	2%
Nc1sc(Cc2ccccc2)cc1C(=O)c1c(-c2ccccc2)[nH]c2ccccc12	/	/	-31	/	/	/

Assay outcomes deposited in PubChem by National Center for Advancing Translational Sciences (NCATS).
